Here are results for 39 compounds from PubChem BioAssay AID1259240 (Keith Lab, Institute of Cancer Science, University of …, 2017).

The structures appear in SMILES notation. Active and inactive are the calls of the source. Cut-off read from the data, not from the text of the source: active = fold change mostly below about -2 (no sharp cut-off); inactive = mostly above about -1.8.

A short description of this assay: TERT promoter activity modulators, primary screen, cell-based, luciferase reporter, human (AID 1259240). To be noted: A2780 TERT promoter luciferase reporter, 16 h; at 20 µM, fold versus average of vehicle-only wells. A general note: In a reporter assay the amount or activity of a reporter protein is the signal.
Take `CC(=O)NC1=NN(C(C)=O)C2(S1)C(=O)N(C)c1ccccc12` (centres undefined): the fold change is -1.23 (inactive).
`CC(=O)c1ccc2c(c1)c1cc(C(C)=O)ccc1n2C`: the fold change was -1.83 (inactive).
For the compound `CCN(CC)c1ccc2cc(C(=O)O)c(=O)oc2c1`, the fold change is 1.12 (inactive).
The same measure, in the same setting: the figure for `Cc1cc(NC(=O)c2cc3c(s2)-c2ccccc2S(=O)(=O)C3)no1` is 1.14 (inactive); for `COC(=O)c1ccc(CSc2nc(-c3ccco3)nc3c2c(=O)n(C)c(=O)n3C)o1` it is -1.08 (inactive); for `Clc1ccc(CNc2ncnc3nc[nH]c23)cc1` it is 2.09 (active).
In the case of `CCN1C(=O)C(O)(CC(=O)c2ccc(Br)s2)c2ccccc21` (centres undefined), the fold change is -1.03 (inactive).
On the same count and under the same terms, the figure for `O=C(CC(=O)Nc1ccc(F)cc1F)Nc1ccc2nc3n(c(=O)c2c1)CCCCC3` is -1.32 (inactive); for `NCCn1c(-c2cccnc2)n[nH]c1=S` it is -1.19 (inactive).
As to `O=C1C(c2sc3ccccc3c2O)=Nc2c1ccc1ccccc21`, the call was active.
As for `CCc1nccn1S(=O)(=O)c1ccc(OC)c(OC)c1`, the fold change was -2.54 (active).
Same read-out and setting: the figure for `O=C(CSc1c2c(nc3cc(Cl)ccc13)CCCC2)Nc1nccs1` is -3.17 (active); for `COc1ccc(S(=O)(=O)N2N=C(c3ccc(NS(C)(=O)=O)cc3)CC2c2ccco2)cc1` (centres undefined) it is 1.12 (inactive).
As to `Cc1ccc(Cl)cc1N1C(=O)Nc2ccccc2N1O`, the fold change is -1.07 (inactive).
On the same count and under the same terms, the figure for `Cc1ccc2c(c1)c(-c1ccccc1)nc1nncn12` is 1.67 (inactive); for `O=C(NCCc1c[nH]c2ccccc12)c1cc2ccccn2n1` it is 1.7 (inactive).
Take `CCc1c(C)sc(NC(=O)c2cc(C)no2)c1C#N`: the fold change was 1.32 (inactive).
In the case of `COCC(=O)N1N=C(c2ccc(NS(C)(=O)=O)cc2)CC1c1ccco1` (centres undefined), the fold change is 1.02 (inactive).
On to `COC(=O)c1ccc(C2NC(=O)c3n[nH]c(C)c32)cc1` (centres undefined), for which the fold change was -1.08 (inactive).
Still for that read-out and setting: in the case of `CC(=O)c1cccc(Nc2nc(-c3c(C)nc4cc(C)ccn34)cs2)c1` it was -2.84 (active); in that of `COc1ccc2[nH]cc(S(=O)(=O)c3ccc(C)cc3)c(=O)c2c1`, 1.08 (inactive).
With `Cc1ccc(Cn2nc(C)c(NC(=O)c3onc(C)c3Cl)c2C)cc1`, the fold change is 1.31 (inactive).
Turning to `CCN(CC)CCNC(=O)CN1C(=O)COc2ccc(S(=O)(=O)N3CCOCC3)cc21`, the fold change was -1.1 (inactive).
Consider `COc1ccc(CCn2c(=O)c3cccnc3n(CC#N)c2=O)cc1OC`, for which the fold change is 1.04 (inactive).
Still for that read-out and setting: the figure for `Cc1sc(-c2c(C#N)c(N)nc3c2CCCC3)cc1Br` is -4.77 (active); for `CCOC(=O)Cn1c(=O)oc2cc(S(=O)(=O)NC3CCN(C(=O)OCC)CC3)ccc21` it is 1.58 (inactive).
`CCOC(=O)Cn1c(=O)oc2cc(S(=O)(=O)NCc3cccs3)ccc21`: the fold change is -1.2 (inactive).
The same measure, in the same setting: the figure for `CCOC(=O)c1c(C)n(C)c2ccc(OCC(O)CN3CCCCC3C)cc12` (centres undefined) is -2.14 (active); for `CC(C)n1cnc2cc(NCc3ccccc3Cl)ccc21` it is -2.21 (active); for `Cc1cc(C)cc(N(CC(=O)O)S(=O)(=O)c2ccc3[nH]c(=O)c(=O)[nH]c3c2)c1` it is 1.37 (inactive).
Same read-out and setting: the figure for `CC(=O)c1cc2c(cc1NC(=O)c1cc(C)nn1-c1ccccc1)OCO2` is -1.17 (inactive); for `Cc1nc2sc3c(NC4CCCCC4)ncnc3c2c2c1COC(C)(C)C2` it is -1.55 (inactive).
Take `CCOC(=O)C1CCCN(c2c(N3CCC(C(N)=O)CC3)c(=O)c2=O)C1` (centres undefined): the fold change is -1.23 (inactive).
Still for that read-out and setting: the figure for `Cc1cc(NC(=O)CSc2nnc(Cc3cc(=O)[nH]c(=O)[nH]3)n2-c2ccccc2)no1` is -1.88 (inactive); for `Cc1nc(SCc2cccc(C(F)(F)F)c2)c2c(=O)n(C)c(=O)n(C)c2n1` it is 1.26 (inactive).
Still for that read-out and setting: in the case of `NC(=O)C1CCN(C(=O)N2c3ccccc3Sc3ccccc32)CC1` it was -2.9 (active); in that of `O=C(Nc1cccnc1)c1ccc2c(c1)C1C3CCC(C3)C1C(c1ccccc1)N2` (centres undefined), -1.08 (inactive); in that of `CC(C)Oc1cc(O)c2c(=O)c(-c3ccc(O)cc3)coc2c1`, -6.88 (active).
Still for that read-out and setting: in the case of `O=C(CSc1nncc2ccccc12)Nc1ccccc1` it was 1.07 (inactive).
